The results in this text go back to the supplement of paper PMC11732987, “Enantioselective OTUD7B fragment discovery through chemoproteomics screening and high-throughput optimisation” (Communications Chemistry, 2025).

Values without a mark were called inactive.

Common to all, as to assay: log2 ratio of Biotin-Ahx-Ub-VS probe labelling (fragment/DMSO); higher = less target engagement (more negative = stronger competition), active = hit call of the paper (q ≤ 0.05, log2 ratio ≤ -1)
Holding throughout (details): compound concentration: 200 uM; treatment time: 3 h

One test addresses T1, OTUD6B (UniProt Q8N6M0).
T1 sequence (whole entry): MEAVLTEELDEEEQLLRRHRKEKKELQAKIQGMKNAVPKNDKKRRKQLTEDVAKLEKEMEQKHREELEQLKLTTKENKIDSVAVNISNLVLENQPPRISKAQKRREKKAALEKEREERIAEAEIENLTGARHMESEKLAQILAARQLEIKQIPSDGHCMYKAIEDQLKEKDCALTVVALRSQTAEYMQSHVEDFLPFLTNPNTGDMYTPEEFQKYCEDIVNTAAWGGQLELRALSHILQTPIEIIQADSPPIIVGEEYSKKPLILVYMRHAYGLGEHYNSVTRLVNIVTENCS
Put shortly:
(§1)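 HEK293T lysate in Tris/CHAPS/IGEPAL buffer with protease inhibitors (495 µg per sample) was given fragment at 200 µM or vehicle for 3 h, in triplicate. It then received Biotin-Ahx-Ub-VS at 0.5 µM final for 1 h. Labelled DUBs were NeutrAvidin-enriched, digested with LysC and trypsin, and run by diaPASEF LC-MS/MS. Values are average log2 fragment/vehicle ratios by unpaired t-test on global-median-normalised Spectronaut quantities of proteins with ≥2 unique peptides.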

The next test has as its target T2, OTUD7B (UniProt Q6GQQ9).
T2 sequence (whole entry): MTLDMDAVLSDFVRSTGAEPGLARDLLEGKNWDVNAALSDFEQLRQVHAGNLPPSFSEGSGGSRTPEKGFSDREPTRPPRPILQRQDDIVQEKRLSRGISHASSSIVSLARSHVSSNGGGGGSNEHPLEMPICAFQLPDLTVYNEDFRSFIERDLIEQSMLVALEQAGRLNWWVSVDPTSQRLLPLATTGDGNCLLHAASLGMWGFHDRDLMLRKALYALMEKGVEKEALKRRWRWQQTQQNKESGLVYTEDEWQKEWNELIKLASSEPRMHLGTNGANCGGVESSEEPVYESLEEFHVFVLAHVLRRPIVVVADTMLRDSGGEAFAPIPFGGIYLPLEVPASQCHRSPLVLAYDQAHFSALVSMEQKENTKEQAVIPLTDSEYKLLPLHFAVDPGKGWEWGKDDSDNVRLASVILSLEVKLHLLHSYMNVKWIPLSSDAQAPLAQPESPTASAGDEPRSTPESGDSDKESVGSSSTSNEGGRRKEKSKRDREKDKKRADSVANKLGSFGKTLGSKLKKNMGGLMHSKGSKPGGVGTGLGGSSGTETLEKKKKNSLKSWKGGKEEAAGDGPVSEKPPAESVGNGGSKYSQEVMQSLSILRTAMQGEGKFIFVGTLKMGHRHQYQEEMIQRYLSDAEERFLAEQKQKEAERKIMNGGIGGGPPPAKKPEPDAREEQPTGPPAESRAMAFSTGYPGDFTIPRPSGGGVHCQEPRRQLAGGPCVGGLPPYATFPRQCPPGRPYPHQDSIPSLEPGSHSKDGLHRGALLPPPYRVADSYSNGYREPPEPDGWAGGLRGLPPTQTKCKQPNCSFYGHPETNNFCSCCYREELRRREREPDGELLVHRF
An outline of the steps: as §1

The target of the next test is PRPF8 (UniProt Q6P2Q9). An outline of the steps: as §1
The target of another test is T3, PSMD7 (UniProt P51665).
T3 sequence (whole entry): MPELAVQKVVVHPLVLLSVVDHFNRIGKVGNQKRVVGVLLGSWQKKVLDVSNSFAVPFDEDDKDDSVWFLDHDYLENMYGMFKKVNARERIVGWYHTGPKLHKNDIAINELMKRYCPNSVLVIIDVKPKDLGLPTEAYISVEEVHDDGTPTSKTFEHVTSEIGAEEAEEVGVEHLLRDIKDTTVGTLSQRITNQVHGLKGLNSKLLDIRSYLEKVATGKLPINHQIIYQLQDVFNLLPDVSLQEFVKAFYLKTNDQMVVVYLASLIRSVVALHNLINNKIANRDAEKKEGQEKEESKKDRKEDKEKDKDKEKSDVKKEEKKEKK
Put shortly: as §1

A further test concerns the target UCHL1 (UniProt P09936). An outline of the steps: as §1
The next test addresses T4, UCHL3 (UniProt P15374).
T4 sequence (whole entry): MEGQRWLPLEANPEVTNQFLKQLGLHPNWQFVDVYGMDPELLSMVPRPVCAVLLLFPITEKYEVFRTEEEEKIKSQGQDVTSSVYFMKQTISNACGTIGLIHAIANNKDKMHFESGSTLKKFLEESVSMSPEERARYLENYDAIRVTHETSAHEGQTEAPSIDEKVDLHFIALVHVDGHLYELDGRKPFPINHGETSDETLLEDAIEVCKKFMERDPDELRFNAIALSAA
Put shortly:
as §1

In the next test the target is T5, UCHL5 (UniProt Q9Y5K5).
T5 sequence (whole entry): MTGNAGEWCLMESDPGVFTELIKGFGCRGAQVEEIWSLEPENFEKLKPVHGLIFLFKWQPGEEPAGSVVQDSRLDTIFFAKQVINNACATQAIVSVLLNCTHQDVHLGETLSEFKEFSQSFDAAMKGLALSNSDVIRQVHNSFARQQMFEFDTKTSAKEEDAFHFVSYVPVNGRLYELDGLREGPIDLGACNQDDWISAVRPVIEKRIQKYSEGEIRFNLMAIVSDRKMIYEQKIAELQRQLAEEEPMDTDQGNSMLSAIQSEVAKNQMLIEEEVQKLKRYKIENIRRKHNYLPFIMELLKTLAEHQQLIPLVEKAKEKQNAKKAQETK
An outline of the steps:
as §1

A further test deals with USP10 (UniProt Q14694). Put shortly: as §1
Sequence of USP10 (Q14694 whole entry): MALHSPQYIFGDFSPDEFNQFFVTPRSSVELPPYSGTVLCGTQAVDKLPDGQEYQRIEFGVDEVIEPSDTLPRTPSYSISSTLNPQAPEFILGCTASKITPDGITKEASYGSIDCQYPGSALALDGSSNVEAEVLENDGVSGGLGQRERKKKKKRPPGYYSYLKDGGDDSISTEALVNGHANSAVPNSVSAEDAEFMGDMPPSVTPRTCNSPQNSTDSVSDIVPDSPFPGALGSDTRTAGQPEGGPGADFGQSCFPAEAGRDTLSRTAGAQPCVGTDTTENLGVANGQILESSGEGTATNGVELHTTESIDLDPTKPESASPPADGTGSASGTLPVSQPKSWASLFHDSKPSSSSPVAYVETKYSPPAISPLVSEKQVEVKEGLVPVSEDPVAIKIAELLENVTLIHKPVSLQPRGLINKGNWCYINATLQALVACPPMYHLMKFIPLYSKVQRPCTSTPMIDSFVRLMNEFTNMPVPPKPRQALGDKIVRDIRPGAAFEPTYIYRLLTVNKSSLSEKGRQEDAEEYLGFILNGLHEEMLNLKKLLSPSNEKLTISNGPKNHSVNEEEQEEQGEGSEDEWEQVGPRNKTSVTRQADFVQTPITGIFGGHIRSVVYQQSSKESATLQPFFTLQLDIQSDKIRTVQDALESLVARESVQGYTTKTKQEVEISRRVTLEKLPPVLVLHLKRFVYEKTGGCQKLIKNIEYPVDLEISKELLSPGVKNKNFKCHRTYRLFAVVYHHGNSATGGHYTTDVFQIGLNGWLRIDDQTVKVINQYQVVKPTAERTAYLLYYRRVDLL
A further test addresses T6, USP15 (UniProt Q9Y4E8).
T6 sequence (whole entry): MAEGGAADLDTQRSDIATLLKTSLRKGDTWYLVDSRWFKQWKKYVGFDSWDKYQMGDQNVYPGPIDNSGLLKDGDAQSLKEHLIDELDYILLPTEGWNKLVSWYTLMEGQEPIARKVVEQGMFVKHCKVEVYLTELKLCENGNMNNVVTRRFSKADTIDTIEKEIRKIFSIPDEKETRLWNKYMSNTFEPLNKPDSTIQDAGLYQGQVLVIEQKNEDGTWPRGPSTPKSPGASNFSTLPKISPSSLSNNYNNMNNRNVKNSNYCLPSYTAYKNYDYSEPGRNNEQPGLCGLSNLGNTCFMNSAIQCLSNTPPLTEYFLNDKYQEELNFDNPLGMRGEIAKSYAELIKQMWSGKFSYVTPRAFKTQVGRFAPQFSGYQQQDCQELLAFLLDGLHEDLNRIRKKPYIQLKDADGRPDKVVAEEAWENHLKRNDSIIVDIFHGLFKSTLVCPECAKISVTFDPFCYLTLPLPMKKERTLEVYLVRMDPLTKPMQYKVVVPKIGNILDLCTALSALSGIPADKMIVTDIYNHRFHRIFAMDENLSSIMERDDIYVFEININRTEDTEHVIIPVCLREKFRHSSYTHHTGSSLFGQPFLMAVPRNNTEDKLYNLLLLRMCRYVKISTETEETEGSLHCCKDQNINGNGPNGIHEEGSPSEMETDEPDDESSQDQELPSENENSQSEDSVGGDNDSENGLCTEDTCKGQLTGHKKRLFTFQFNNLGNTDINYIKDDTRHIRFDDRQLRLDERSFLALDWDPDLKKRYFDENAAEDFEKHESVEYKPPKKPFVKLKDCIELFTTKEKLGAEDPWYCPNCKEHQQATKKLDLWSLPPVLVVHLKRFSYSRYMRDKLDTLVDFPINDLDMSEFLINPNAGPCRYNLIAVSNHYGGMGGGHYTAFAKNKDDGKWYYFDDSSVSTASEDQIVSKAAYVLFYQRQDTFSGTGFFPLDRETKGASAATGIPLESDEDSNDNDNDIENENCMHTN
Put shortly: as §1

Another test addresses USP16 (UniProt Q9Y5T5). An outline of the steps: as §1

Sequence of USP16 (Q9Y5T5 whole entry, looked up): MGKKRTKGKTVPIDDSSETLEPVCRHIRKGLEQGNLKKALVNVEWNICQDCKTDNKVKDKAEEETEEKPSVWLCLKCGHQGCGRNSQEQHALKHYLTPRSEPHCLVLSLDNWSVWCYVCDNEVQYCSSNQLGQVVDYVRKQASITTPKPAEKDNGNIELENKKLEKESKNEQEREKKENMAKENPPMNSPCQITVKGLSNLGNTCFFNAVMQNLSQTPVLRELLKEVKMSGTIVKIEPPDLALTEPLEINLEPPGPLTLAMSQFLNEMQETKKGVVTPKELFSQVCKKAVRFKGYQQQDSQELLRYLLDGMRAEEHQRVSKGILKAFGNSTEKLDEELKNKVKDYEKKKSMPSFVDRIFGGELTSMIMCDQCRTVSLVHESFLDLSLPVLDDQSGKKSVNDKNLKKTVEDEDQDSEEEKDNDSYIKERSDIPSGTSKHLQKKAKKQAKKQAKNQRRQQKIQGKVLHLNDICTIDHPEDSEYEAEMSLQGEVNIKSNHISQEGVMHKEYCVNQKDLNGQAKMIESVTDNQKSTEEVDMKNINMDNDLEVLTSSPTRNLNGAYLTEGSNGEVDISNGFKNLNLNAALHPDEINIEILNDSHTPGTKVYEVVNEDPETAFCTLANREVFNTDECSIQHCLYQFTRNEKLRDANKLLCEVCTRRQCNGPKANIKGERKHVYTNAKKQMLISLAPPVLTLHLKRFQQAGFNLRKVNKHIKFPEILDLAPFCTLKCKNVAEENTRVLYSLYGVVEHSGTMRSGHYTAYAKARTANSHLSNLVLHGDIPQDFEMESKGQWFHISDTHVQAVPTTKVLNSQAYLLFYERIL
Sequence of UCHL1 (P09936 whole entry, looked up): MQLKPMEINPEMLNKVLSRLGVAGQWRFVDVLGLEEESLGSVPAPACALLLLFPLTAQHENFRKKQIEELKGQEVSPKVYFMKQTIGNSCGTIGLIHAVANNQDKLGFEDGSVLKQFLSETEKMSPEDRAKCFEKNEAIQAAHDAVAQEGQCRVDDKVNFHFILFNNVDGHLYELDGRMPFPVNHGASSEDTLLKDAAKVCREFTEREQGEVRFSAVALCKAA

On to `Cl.Cn1ncc2c1CC(NC(=O)CCl)CC2` (stereo not given), for which the “log2 ratio of Biotin-Ahx-Ub-VS probe labelling” value (“log2 ratio” for short) is 0.0134 in the test with OTUD6B; -0.999 with OTUD7B; 0.142 in the test with PRPF8; -0.2 with PSMD7; -1.84 (active) with UCHL1; 0.377 with UCHL3. Also, the “log2 ratio” value in the test with UCHL5 is -0.0217; with USP10, -0.106; in the test with USP15, -0.0211; in the test with USP16, -0.62.

With `COc1ccc(CN(C)C(=O)CCl)cc1`, the “log2 ratio” value was -0.199 with OTUD6B; -0.373 with OTUD7B; 0.0533 in the test with PRPF8; -0.411 in the test with PSMD7; -1.22 (active) with UCHL1; 0.249 with UCHL3. Moreover, the “log2 ratio” value in the test with UCHL5 is -0.235; in the test with USP10 it was -0.213; in the test with USP15 it was -0.112; with USP16, 0.163.

Take `Cc1ccc(-c2nnc(C)[nH]2)c(NC(=O)CCl)c1`: the “log2 ratio” value with OTUD6B is -0.00419; with OTUD7B it was -0.183; in the test with PRPF8 it was -0.0454; with PSMD7 it was -0.177; with UCHL1, -1.14 (active); with UCHL3, 0.176. Further, the “log2 ratio” value was -0.152 with UCHL5, 0.0193 in the test with USP10, -0.0491 with USP15 and 0.114 in the test with USP16.

Turning to `O=C(CCl)N1CCOC2(CCC2)C1`, the “log2 ratio” value was 0.01 with OTUD6B; -1.29 (active) in the test with OTUD7B; -0.0922 with PRPF8; -0.254 in the test with PSMD7; -1.53 (active) with UCHL1; 0.273 in the test with UCHL3. Moreover, the “log2 ratio” value in the test with UCHL5 was -0.0117; in the test with USP10, 0.0764; in the test with USP15, 0.059; with USP16, 0.246.

For `O=C(CCl)N1CCC(OCc2ccccc2F)CC1`, the “log2 ratio” value is 0.102 in the test with OTUD6B; -0.198 with OTUD7B; 0.14 with PRPF8; 0.0473 in the test with PSMD7; -1.13 (active) in the test with UCHL1; 0.341 with UCHL3. Moreover, the “log2 ratio” value is -0.00457 with UCHL5, -0.192 in the test with USP10, -0.104 with USP15 and -0.184 with USP16.

On to `Cl.Cn1nc2c(c1CNC(=O)CCl)CCCC2`, for which the “log2 ratio” value with OTUD6B was -0.361; with OTUD7B it was -1.04 (active); with PRPF8, -0.184; in the test with PSMD7, -0.299; with UCHL1, -1.7 (active); in the test with UCHL3 it was 0.314. The “log2 ratio” value is -0.368 with UCHL5, -0.24 with USP10, -0.224 with USP15 and -0.4 with USP16.

In the case of `O=C(CCl)Nc1cc2c(cc1Cl)OCCCO2`, the “log2 ratio” value is -0.0697 with OTUD6B; -0.399 with OTUD7B; 0.00677 with PRPF8; -0.0387 with PSMD7; -1.39 (active) with UCHL1; -0.323 with UCHL3. The “log2 ratio” value was -0.0527 in the test with UCHL5, -0.157 with USP10, -0.172 with USP15 and -0.508 in the test with USP16.

`O=C(CCl)NCCc1ccc2c(c1)OCCO2`: the “log2 ratio” value with OTUD6B is -0.218; with OTUD7B it was -0.434; with PRPF8, 0.0207; in the test with PSMD7, -0.153; with UCHL1 it was -1.2 (active); in the test with UCHL3, -0.0656. Besides, the “log2 ratio” value is -0.156 with UCHL5, -0.3 in the test with USP10, -0.184 in the test with USP15 and 0.248 in the test with USP16.
